Shown are actives, neighbours in structure and some others; about 22% of the full set was active somewhere.
CYP2C19 inh: inhibitors of human CYP2C19; CYP2C19 Supersomes, luciferin-H EGE luminescence, 30 min; inhibition, % at 5 µM; 21% of 96,000 active;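 active = CYP2C19 inhibition above a set limit at 5 µM in the primary screen, cut at about 50% in these data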;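 note: plate controls were negative control wells for no effect and 2.5 mM tranylcypromine positive control for full effect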
Target sequence (P33261 whole entry, looked up): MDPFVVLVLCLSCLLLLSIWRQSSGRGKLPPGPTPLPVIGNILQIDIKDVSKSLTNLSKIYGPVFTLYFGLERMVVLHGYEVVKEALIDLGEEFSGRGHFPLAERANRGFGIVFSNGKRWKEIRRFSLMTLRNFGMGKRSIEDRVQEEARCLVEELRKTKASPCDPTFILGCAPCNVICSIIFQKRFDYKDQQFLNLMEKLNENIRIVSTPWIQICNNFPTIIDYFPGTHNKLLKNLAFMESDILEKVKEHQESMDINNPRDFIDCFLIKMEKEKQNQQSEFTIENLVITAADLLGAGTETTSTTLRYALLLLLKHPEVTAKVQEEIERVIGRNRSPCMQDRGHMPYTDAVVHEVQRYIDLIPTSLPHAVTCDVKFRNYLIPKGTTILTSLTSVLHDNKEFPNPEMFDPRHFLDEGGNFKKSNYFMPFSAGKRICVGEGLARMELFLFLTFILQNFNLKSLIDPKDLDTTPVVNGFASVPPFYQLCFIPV
CYP2C9 act: increases human cytochrome P450 2C9 activity. activation factor at 5 µM. recombinant CYP2C9, luciferin-H conversion, luminescence; hits give high values; factor 1 = untreated enzyme, 0 = blocked. AID 1024. 1.4% of 96,000 active. P11712;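 active = activation factor of 2 or more for CYP2C9 at a 5 µM dose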;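 note: 0 = sulfaphenazole-blocked wells and 1 = vehicle-only wells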
CYP2C9 inhib: blocks human cytochrome P450 2C9; P11712; CYP2C9 Supersomes, luciferin-H conversion, luminescence; inhibition, % at 5 µM; 20% of 96,000 active; AID 777;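 active = blocking of liver enzyme CYP2C9 beyond about 50% at 5 µM, limit read from the data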
Measles CPE: protection of cells from measles virus | protection (pct of control), % at 4 µM | 1.5% of 140,000 active | Measles virus-infected cells, CPE protection, absorbance; in the data active = protection mostly above about 24%, no sharp cut-off; inactive = mostly below about 26%
CYP2C19 activ: increases human CYP2C19 enzyme activity. P33261. recombinant CYP2C19, luciferin-H EGE luminescence; hits give high values; 0 = fully inhibited enzyme, 1 = untreated enzyme. activation factor at 5 µM. 96,000 tested, under 10 active. AID 1025;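 active = activation factor of at least 2 at 5 µM in the primary screen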;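 note: 0 = wells with 2.5 mM tranylcypromine and 1 = vehicle-only wells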
Active calls of the source: *; x = no result shown.

SMILES | CYP2C19 inh | CYP2C9 act | CYP2C9 inhib | Measles CPE | CYP2C19 activ
Clc1ccc(-c2nc3ccccc3n2OCc2ccccc2)cc1 | -3 | 1.1 | -5 | 39* | 1
Nn1c(SCC(=O)Nc2ccc3c(c2)OCO3)nnc1C1CC1 | -4 | 0.6 | 42 | 3 | 1
O=C(C1CCCN1S(=O)(=O)c1cccc2cccnc12)N1CCN(c2ccccc2)CC1 (configuration not stated) | 16 | 0.4 | 61* | 5 | 0.8
CCOc1ccc(N/C=C\C(=O)c2ccc3c(c2)OCO3)cc1 | x | x | x | 42* | x
CCOC(=O)C(Cc1c[nH]c2ccccc12)NC(=O)c1ccco1 (configuration not stated) | 78* | 0.3 | 72* | 8 | 0.2
CC(C)C1N=C2c3ccccc3N=C(SCC(=O)NCCc3ccc(S(N)(=O)=O)cc3)N2C1=O (configuration not stated) | -19 | 1.1 | -5 | 43* | 1.2
CCNS(=O)(=O)c1ccc(NC(=O)Cc2ccc(F)cc2)cc1 | 10 | 0.5 | 48 | 4 | 0.9
COc1ccc(-c2nnc(-c3ccc(N(C)C)cc3)o2)cc1 | -3 | 0.9 | 15 | 6 | 1
COCCn1c(=NC(=O)CSC(C)=O)sc2cc(F)ccc21 | 46 | 0.7 | 28 | 18 | 0.5
Cc1cc(Cl)ccc1OCC(=O)NCCOc1nc(N2CCOCC2)nc(N2CCOCC2)n1 | 19 | 0.8 | 23 | 9 | 0.8
COc1ccc([N+](=O)[O-])cc1NC(=O)CC(C)c1ccccc1 (configuration not stated) | 72* | 1.5 | -48 | 15 | 0.3
COc1cccc(OC)c1C(=O)NNC(=O)c1cccc(COc2ccc3c(c2)CCC3)c1 | 57* | 0.7 | 28 | x | 0.4
Cc1nn2c(=O)c(NC(=O)c3ccc(F)cc3)cnc2s1 | -8 | 1 | -2 | 17 | 1.1
CC1=C(C(=O)OCC2CCCO2)C(c2ccccc2OC(C)C)C2=C(CC(c3ccco3)CC2=O)N1 (configuration not stated) | 98* | 0.2 | 81* | 12 | 0
COc1ccc(S(=O)(=O)NC(CC(=O)N2CCc3ccccc32)c2ccco2)cc1 (configuration not stated) | 41 | 0.5 | 50 | 20 | 0.6
O=C(NC1CCCc2ccccc21)C1CCN(S(=O)(=O)c2ccccc2)CC1 (configuration not stated) | x | x | x | 5 | x
CC1=C(C(=O)OCc2ccccc2)C(c2ccc(C#N)cc2)NC(=O)N1CCCC(=O)O (configuration not stated) | x | x | x | 31* | x
COc1ccc(Nc2cnn(-c3nc4ccccc4s3)c(=O)c2Cl)cc1 | x | x | x | 4 | x
COc1ccc(N2CCN(C(=O)c3cc4c(-c5cccc(OC)c5)nn(C)c4s3)CC2)cc1 | 23 | 0.5 | 51* | 12 | 0.8
O=C(CN1CCN(c2ccccn2)CC1)Nc1ccc2ccccc2c1 | 28 | 0.4 | 55* | 1 | 0.7
CCNC(=O)NC(C(=O)OC)C12CC3CC(CC(C3)C1)C2 (configuration not stated) | 30 | 1 | -4 | 16 | 0.7
O=C(Cn1nnc2ccccc21)C1CC1 | -1 | 0.8 | 16 | 6 | 1
O=C(OCC#CCSc1nc2ccccc2s1)c1ccco1 | 83* | 0.3 | 72* | 6 | 0.2
C[C@]12C=CC(=O)C=C1CCC1C3CC[C@](O)(C(=O)CO)[C@@]3(C)CC3OC312 (some centres not stated) | x | x | x | 42* | x
O=C(Cn1cnc2ccccc2c1=O)N(Cc1ccco1)c1ccc(O)cc1 | 21 | 0.7 | 34 | 28 | 0.8
SMILES | CYP2C19 inh | CYP2C9 act | CYP2C9 inhib | Measles CPE | CYP2C19 activ
Cc1cccc(C(=O)NC(=S)Nc2ccc(S(=O)(=O)N3CCN(C)CC3)cc2)c1 | 79* | 0.3 | 71* | 19 | 0.2
CC1Cc2cc(/C(O)=C3/C(=O)C(=O)N(CC4CCCO4)C3c3ccco3)ccc2O1 (configuration not stated) | -19 | 1.1 | -10 | 5 | 1.2
Cc1cc2nc(C)n3c4ccccc4nc3n2n1 | -13 | 1.1 | -12 | 2 | 1.1
COc1cccc(NC(=O)COc2ccc(C)cc2)c1 | x | x | x | 7 | x
O=S(=O)(Nc1cccc2cn[nH]c12)c1ccc(F)cc1 | 82* | 0.7 | 28 | 5 | 0.2
CCc1cc2ccc(C)cc2nc1SCC(=O)N1CCN(C(=O)c2ccco2)CC1 | 65* | 0.1 | 94* | 9 | 0.3
CCOc1ccc(NCC(=O)Nc2ccc(C)cc2C)cc1 | 11 | 0.9 | 8 | 3 | 0.9
N#Cc1nc(COc2cccc(Cl)c2)oc1N1CCN(c2ccccc2)CC1 | 50 | 0.4 | 57* | 3 | 0.5
O=C(CNS(=O)(=O)c1ccc(F)cc1)Nc1ccc(C(F)(F)F)cc1 | 65* | 0.4 | 55* | 3 | 0.4
COC(=O)C(Cc1c[nH]c2ccccc12)NC(=O)C(C)C (configuration not stated) | 18 | 0.9 | 8 | 8 | 0.8
COC(=O)c1nn(-c2ccc3c(c2)OCO3)cc1O | 42 | 0.9 | 7 | 13 | 0.6
CCOc1ccccc1N(CC(=O)O)S(=O)(=O)c1ccccc1 | 6 | 1 | 3 | 9 | 0.9
Cc1ccc(OCC(=O)NCc2ccccn2)c(Br)c1 | 61* | 1 | -1 | 6 | 0.4
COc1ccc(-c2nc(C#N)c(NC(C)c3ccccc3)o2)cc1OC (configuration not stated) | 40 | 0.5 | 53* | 3 | 0.6
CN(C)S(=O)(=O)c1cc(NC(=O)COC(=O)C2CSC3(C)CCC(=O)N23)ccc1Cl (configuration not stated) | x | x | x | 2 | x
O=c1c2ccccc2nc(SCc2nnc(-c3ccccc3)o2)n1-c1ccc(F)cc1F | 77* | 0 | 99* | 15 | 0.2
Cc1ccc(OCC(=O)Nc2cccc3nsnc23)c(C)c1 | 74* | 0.9 | 8 | 14 | 0.3
Cc1cnc(NC(=O)CSc2nnc(CNc3ccc(F)cc3)n2CC2CCCO2)s1 (configuration not stated) | 2 | 0.8 | 25 | 5 | 1
S=c1[nH]cnc2scc(-c3ccccc3)c12 | x | x | x | 7 | x
O=S(=O)(Nc1ccc(-c2cn3ccsc3n2)cc1)c1ccc2c(c1)OCCO2 | 76* | 0.1 | 91* | 7 | 0.2
CCOC(=O)c1c(CC(C)C)csc1NC(C)=O | 44 | 0.4 | 62* | 16 | 0.6
Cc1cccc(NC(=S)N(CCc2nc3cc(C)c(C)cc3[nH]2)Cc2cccnc2)c1 | 45 | 0.7 | 32 | 3 | 0.6
CCCCC(=O)Nc1ccc(NC(=O)CCCC)nc1 | 25 | 0.8 | 24 | 2 | 0.7
CC(C(=O)NC1CCCC1)N(C(=O)c1snc(C(N)=O)c1N)c1ccc2c(c1)OCCO2 (configuration not stated) | 15 | 0.5 | 50* | 4 | 0.9
O=c1c(/C=N/Nc2ccccc2)c(Sc2nnnn2-c2ccccc2)nc2ccccn12 | 46 | 0.3 | 72* | 11 | 0.5
Cc1ccc(C(=O)CSc2ncnc3sc4c(c23)CCC(C)C4)cc1 (configuration not stated) | x | x | x | 30 | x
Cc1nc2c(c(-c3ccccc3)c1C#N)C(=O)c1ccccc1-2 | 29 | 0.7 | 35 | 2 | 0.7
O=C(c1ccc(NS(=O)(=O)c2ccccc2)cc1)N1CCCC1 | 76* | 0.1 | 93* | 2 | 0.2

Compound activity from PubChem BioAssay.
